{"source": "PubChem BioAssay (NCI)", "note": "The panel holds about 83,000 compounds, 20% with a hit somewhere; the sample as a whole holds those more often.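 Cell lines were cultured in 96-well plates, exposed to a single compound concentration, and assessed for percent growth 48 hours later.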 Unmarked numbers belong to inactive results. Active and inactive are the calls of the source. The calls were made as follows: active = growth percent below 10; inactive = the rest."}
{"tested_on": "HL-60(TB) leukemia", "experiment": "NCI-60 one-dose screen, 48 h (100 = growth as untreated, 0 = no growth, -100 = all killed)", "details": "10 µM unless noted"}
{"smiles": "COc1ccc(-c2cc(-c3ccccc3)nc(NCCNc3ccnc4cc(Cl)ccc34)n2)cc1", "growth": "-58.7% (active)"}
{"smiles": "CCOC(=O)c1ccc(NC(=O)Nc2ncc(Cl)cc2Cl)cc1", "growth": "95.5%"}
{"smiles": "O=C(Nc1ccc(Cl)cc1F)c1cc(I)ccc1O", "growth": "19.9%"}
{"smiles": "COc1cc(CCN=Cc2ccccc2O)c([N+](=O)[O-])cc1OC", "growth": "101%"}
{"smiles": "Cn1cc(-c2csc(-c3cn(C)c4ncccc34)n2)c2ccccc21", "growth": "-3.85% (active)"}
{"smiles": "N#Cc1c(NC(=O)c2cccs2)[n+]([O-])c2ccc(Cl)cc2[n+]1[O-]", "growth": "122%"}
{"smiles": "c1cnc2[nH]cc(-c3csc(-c4cn(CCCN5CCCCC5)c5ccccc45)n3)c2c1", "growth": "-2.66% (active)"}
{"smiles": "CCOC(=O)c1c(N)sc2cc(O)ccc12", "growth": "94.1%"}
{"smiles": "CCOC(=O)c1c(C)oc2ncnc(Nc3ccc(NC(=O)Nc4ccc(CC)cc4)cc3)c12", "growth": "103%"}
{"smiles": "O=C1/C(=C\\c2ccc(F)cc2)CN(C(=O)c2ccccc2F)C/C1=C\\c1ccc(F)cc1", "growth": "-4.26% (active)"}
{"smiles": "CCCC[P+](c1ccccc1)(c1ccccc1)c1ccccc1", "growth": "16.3%"}
{"smiles": "CCNC(=O)C#Cc1ccc2c(C(=Nc3ccc(CN(C)C)cc3)c3ccccc3)c(O)[nH]c2c1", "growth": "-7.13% (active)"}
{"smiles": "CCCCC1COc2cccc3c(SCC(=O)N(C)c4cccc(Cl)c4)cc[n+]1c23", "note": "(stereo not given)", "growth": "102%"}
{"smiles": "N#CC1C(=N)Cc2ccccc2-c2ccccc21", "note": "(stereo not given)", "growth": "28.2%"}
{"smiles": "O=C1Nc2ccccc2/C1=C/c1cccn1CCCCCn1c2ccccc2c(=O)c2ccccc21", "growth": "47.6%"}
